Data taken from PubChem BioAssay (Tox21).
Where “and” joins values, the source holds several entries; their conditions need not be identical. Identical values can stand only once. Records with an inconclusive call do not appear. Calls of active or inactive are those of the source. Calls come from the whole dose curve; as a rule, active = well fitted inhibition curve with a large enough effect in the repeat runs; inconclusive = weak or mixed curves; inactive = no such curve, though single readings can be large or run the other way.

What follows are compounds tested against Cytochrome P450 1A2 (Homo sapiens) (UniProt P05177) (assay: Cytochrome P450 Family 1 Subfamily A Member 2 (CYP1A2) small molecule antagonists: luciferase reporter qHTS assay (AID 1671199; note: nearly all actives have a fitted effect of over 50% in size)). Conditions: P450-Glo CYP1A2 enzyme, luciferin luminescence, 1 h; series mostly up to 115 µM; activity change, negative = inhibition: at the top concentration.
Cytochrome P450 1A2 (Homo sapiens), sequence (P05177 whole entry, looked up): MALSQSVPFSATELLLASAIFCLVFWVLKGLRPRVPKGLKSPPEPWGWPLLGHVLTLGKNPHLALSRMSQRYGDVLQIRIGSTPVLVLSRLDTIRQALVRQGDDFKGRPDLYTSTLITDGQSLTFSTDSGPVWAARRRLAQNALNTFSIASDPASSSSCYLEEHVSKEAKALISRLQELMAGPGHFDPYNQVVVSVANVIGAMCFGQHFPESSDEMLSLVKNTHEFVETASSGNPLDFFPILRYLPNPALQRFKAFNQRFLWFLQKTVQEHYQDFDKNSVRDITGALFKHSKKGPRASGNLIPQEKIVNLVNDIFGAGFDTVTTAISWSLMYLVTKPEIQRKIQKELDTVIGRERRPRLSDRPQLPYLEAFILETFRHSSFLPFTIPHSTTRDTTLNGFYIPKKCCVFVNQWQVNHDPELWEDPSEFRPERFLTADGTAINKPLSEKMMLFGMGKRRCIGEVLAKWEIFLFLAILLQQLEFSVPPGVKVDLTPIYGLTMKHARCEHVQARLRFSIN
Excerpt: National Center for Advancing Translational Sciences [NCATS]
U.S. Environmental Protection Agency [EPA]
National Institutes of Environmental Health Sciences [NIEHS]
National Toxicology Program [NTP]
U.S. Food and Drug Administration [FDA]
Cytochrome P450 (CYP) enzymes are membrane-bound hemeproteins that play a key role in metabolism of drugs and xenobiotics. Evaluation of the effect of chemicals on CYP isozymes is useful to minimize the adverse drug reactions and toxicities in drug development process. Tox21 chemicals were tested for their effect on CYP enzyme activities by using P450-Glo (TM) screening systems (Promega Corporation, Madison, WI). These systems provide a luminescent method containing proluciferin substrates and are converted to luciferin products by CYP isozymes. The luciferin products formed are detected with a luciferin detection reagent, and the amount of light produced is proportional to CYP activity. P450-Glo (TM) CYP1A2 screening system (Catalog. No. V9770) was used to detect the compounds that interfere in CYP1A2 activity. The positive control compound used for CYP1A2 assay is furafylline (Sigma-Aldrich, St. Louis, MO).
Tox21 Assay Protocol Summary:
Two ul of enzyme-substrate mix was dispensed into medium binding white/solid 1536-well plates (Greiner Bio-One North America Inc., Monroe, NC) using a BioRaptr Flying Reagent Dispenser (FRD, Beckman Coulter, Brea, CA). Compounds dissolved in DMSO and positive control (furafyllline) were transferred to the assay plates at 23 nl using a Pintool station (Wako, San Diego, CA). The assay plates were incubated at room temperature for 10 min. Then 2 ul of NADPH regeneration solution was added to each well of the assay plates using an FRD and incubated at room temperature for 1 h. The reaction was stopped by adding 4 ul of detection reagent using an FRD and after 20 min incubation at room temperature the luminescence signal was measured using a ViewLux plate reader (Perkin Elmer, Shelton, CT). Data were expressed as relative luminescence units.
% is set by controls: 0 for no effect and ±100 for the full control effect; potency is the fitted concentration of half-maximal effect.

Row | Compound | activity change, negative = inhibition | Potency
1 | C=C(Cl)CCl | -17.8% (inactive) | 
2 | N=C(N)[Se] | -6.71% (inactive) | 
3 | O=P(O)(O)CN(CP(=O)(O)O)CP(=O)(O)O |  | inactive
4 | O=C(NC(=O)c1c(F)cccc1F)Nc1cc(Cl)c(F)c(Cl)c1F |  | 30.9 µM (active)
5 | COc1cc(CC(C)N)cc(OC)c1OC (stereo not given) |  | 43.2 µM (active)
6 | N#CC(Br)(Br)C(N)=O | -20.6% (inactive) | 
7 | CC(Cl)(Cl)Cl | -18.2% (inactive) | 
8 | OP(O)c1ccccc1 | -18.7% (inactive) | 
9 | CCN[C@@H](C)Cc1ccccc1 | -13.7% (inactive) | 
10 | BrCCc1ccccc1 | -21.3% (inactive) | 
11 | C(COCC1CO1)OCC1CO1 (stereo not given) | -16.9% (inactive) | 
12 | CCc1cc(OC)c(C[C@H](C)N)cc1OC |  | 20.9 µM (active)
13 | CN(C)C(=O)Oc1cc(OC(=O)N(C)C)cc(C(O)CNC(C)(C)C)c1 (stereo not given) | -12.7% [at 53 µM] (inactive) | 
14 | NC1(c2ccccc2)CCCCC1 | -0.409% (inactive) | 
15 | CCC(=O)c1ccc(Cl)cc1 | -27.2% (inactive) | 
16 | O=c1[nH]oc2c1CCNC2 | -3.91% [at 53 µM] (inactive) | 
17 | C=C(Cl)CSC(=S)N(CC)CC |  | 9.77 µM (active)
18 | C=CCN1CC[C@]23CCCC[C@H]2[C@H]1Cc1ccc(O)cc13 | 11.7% [at 53 µM] (inactive) | 
19 | CCCOc1nn(C(=O)NS(=O)(=O)c2ccccc2C(=O)OC)c(=O)n1C | -26.2% (inactive) | 
20 | C1CN2CCC1CC2 | 6.34% [at 53 µM] (inactive) | 

Row | Compound | activity change, negative = inhibition | Potency
21 | CC(C)C(C)(N)C#N (stereo not given) | -10.5% (inactive) | 
22 | NC(=O)CS(=O)C(c1ccccc1)c1ccccc1 (stereo not given) | -16% [at 53 µM] (inactive) | 
23 | CC(Cc1ccccc1)NCCn1cnc2c1c(=O)n(C)c(=O)n2C (stereo not given) | -15% (inactive) | 
24 | CCN1CCCC1CNC(=O)C(O)(c1ccccc1)c1ccccc1 (stereo not given) | 1.48% [at 53 µM] (inactive) | 
25 | CC(C)(N)Cc1ccc(Cl)cc1 |  | 24.5 µM (active)
26 | O=C(NC(O)C(Cl)(Cl)Cl)NC(O)C(Cl)(Cl)Cl (stereo not given) | -3.06% [at 53 µM] (inactive) | 
27 | NC(=O)OCCCc1ccccc1 |  | 21.9 µM (active)
28 | O=P(O)(O)c1ccccc1 | -17% (inactive) | 
29 | COc1cccc(C=O)c1 |  | 39.9 µM (active)
30 | CCOC(=O)Nc1cccc(OC(=O)Nc2ccccc2)c1 |  | 12.6 µM (active)
31 | O=C1C2CC=CCC2C(=O)N1SC(Cl)(Cl)Cl (stereo not given) |  | 31.6 µM (active) and 22.1 µM (active)
32 | C=CC=O | -9.35% (inactive) | 
33 | C[C@]12C=CC(=O)C=C1CC[C@@H]1[C@@H]2CC[C@@]2(C)[C@H]1CC[C@]2(C)O | -2.17% [at 53 µM] (inactive) | 
34 | CCN(CCO)CCO | -16.4% (inactive) | 
35 | C=C1C[C@@H]2[C@H](CC[C@]3(C)C(=O)CC[C@@H]23)[C@@]2(C)C=CC(=O)C=C12 | 1.54% [at 53 µM] (inactive) | 
36 | Clc1ccc(C(Cl)(Cl)Cl)cn1 |  | 7.96 µM (active)
37 | CCOC(=O)NC(C)(C)Cc1ccc(Cl)cc1 |  | 6.45 µM (active)
38 | COc1ccccc1OC | -14.4% (inactive) | 
39 | C[C@H](CN1CCOCC1)C(C(=O)N1CCCC1)(c1ccccc1)c1ccccc1 | 0.279% (inactive) | 
40 | NCCOS(=O)(=O)O | -12.7% (inactive) | 
